From publication PMC5540273 (PLoS ONE, 2017) come the findings set out here.

Molecules are shown by their SMILES.

Some test systems named below: CSF1R; CSK; CSNK1A1L; CSNK1A1; CSNK1D; CSNK1E; CSNK1G1; CSNK1G2; CSNK1G3; CSNK2A1; CSNK2A2; DAPK1; DAPK2; DAPK3; DDR1; DDR2.
Holding throughout (details): concentration: 1 μM, replicates: in singlicate; n = 1
For another test, the system named is T1, CTK.
T1 construct: gene MATK

Another test concerns T2, DCAMKL1.
T2 construct: gene DCLK1

For a further test, the system named is T3, DCAMKL2.
T3 construct: gene DCLK2

For a further test, the system named is T4, DCAMKL3.
T4 construct: gene DCLK3
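Note: KINOMEscan kinase panel screen.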

For `Cc1nnc(-c2ccc3ncn(-c4ccc(S(C)=O)cc4)c3c2)o1` (stereo not shown), the “%Inh” value in the test on CSF1R was 12%; with CSK, 0%; in the test with CSNK1A1L, 14%; in the test on CSNK1A1, 0%; in the test on CSNK1D, 9%; in the test on CSNK1E it was 8%. Further, the “%Inh” value in the test on CSNK1G1 turned out to be 0%; with CSNK1G2, 18%; in the test with CSNK1G3, 24%; with CSNK2A1, 22%; with CSNK2A2, 35%; in the test with CTK it was 0%. In addition, the “%Inh” value was 26% in the test on DAPK1; 0% in the test with DAPK2; 0% with DAPK3; 37% in the test with DCAMKL1; 12% with DCAMKL2; 9% in the test with DCAMKL3. The “%Inh” value in the test with DDR1 and with DDR2 was 0% in each case.

Consider `CCC(=O)c1c(-c2ccccc2)c2cc(Cl)ccc2c(=O)n1Cc1ccc(C(=O)O)cc1`, for which the “%Inh” value in the test with CSF1R amounted to 2%; with CSK it was 0%; in the test on CSNK1A1L, 1%; in the test with CSNK1A1 it was 0%; in the test on CSNK1D, 0%; in the test on CSNK1E, 0%. Also, the “%Inh” value with CSNK1G1, with CSNK1G2, in the test with CSNK1G3, in the test with CSNK2A1, with CSNK2A2 and in the test with CTK was 0% throughout. Further, the “%Inh” value is 13% in the test on DAPK1; 0% with DAPK2; 0% in the test with DAPK3; 8% in the test with DCAMKL1; 0% in the test with DCAMKL2; 0% in the test with DCAMKL3. Besides, the “%Inh” value in the test on DDR1 worked out at 24%; with DDR2 it was 34%.

Consider `CCS(=O)c1ccc(-c2coc3ccc(-c4nnc(C)o4)cc23)cc1` (stereo not shown), for which the “%Inh” value was found to be 0% with CSF1R; 19% in the test on CSK; 0% in the test with CSNK1A1L; 1% with CSNK1A1; 0% with CSNK1D; 0% in the test on CSNK1E. Moreover, the “%Inh” value in the test on CSNK1G1 worked out at 0%; in the test with CSNK1G2, 0%; in the test on CSNK1G3, 0%; in the test on CSNK2A1, 21%; in the test with CSNK2A2, 31%; in the test with CTK it was 0%. The “%Inh” value is given as 14% in the test on DAPK1; 0% with DAPK2; 0% in the test on DAPK3; 36% in the test with DCAMKL1; 0% in the test on DCAMKL2; 0% in the test with DCAMKL3. In addition, the “%Inh” value in the test on DDR1 was found to be 0%; with DDR2, 16%.

As for `COc1ccc(-c2cc3c(C)nc(N)nc3n([C@H]3CC[C@H](OCCO)CC3)c2=O)cn1`, the “%Inh” value with CSF1R stood at 5%; with CSK it was 13%; in the test on CSNK1A1L, 0%; in the test with CSNK1A1, 24%; with CSNK1D it was 1%; with CSNK1E it was 4%. Further, the “%Inh” value in the test on CSNK1G1 is 0%; with CSNK1G2 it was 0%; with CSNK1G3 it was 0%; with CSNK2A1, 0%; with CSNK2A2 it was 11%; in the test on CTK it was 2%. Besides, the “%Inh” value in the test on DAPK1 came to 11%; with DAPK2 it was 0%; in the test on DAPK3, 0%; in the test on DCAMKL1, 0%; in the test with DCAMKL2, 0%; in the test with DCAMKL3, 0%. Besides, the “%Inh” value with DDR1 and with DDR2 was 0% throughout.

Turning to `COc1ccc(Nc2nccc(N3CCC(NS(=O)(=O)c4ccc(NC(C)=O)cc4)C3)n2)cc1` (stereo not shown) [GSK1379729], the “%Inh” value in the test with CSF1R is reported as 1%; in the test on CSK it was 0%; in the test on CSNK1A1L it was 13%; in the test with CSNK1A1, 32%; in the test on CSNK1D, 17%; in the test on CSNK1E, 25%. The “%Inh” value in the test on CSNK1G1 came to 6%; in the test on CSNK1G2 it was 18%; in the test with CSNK1G3, 28%; with CSNK2A1, 15%; with CSNK2A2 it was 18%; with CTK, 0%. Further, the “%Inh” value is 0% in the test with DAPK1; 0% with DAPK2; 6% in the test on DAPK3; 10% in the test with DCAMKL1; 0% with DCAMKL2; 53% with DCAMKL3. For the same compound, the “%Inh” value in the test on DDR1 was 13%; in the test on DDR2, 26%.

As for `CCc1ccc(-c2ccc3c(c2)-c2nn(C)cc2S(=O)(=O)N3C)cc1`, the “%Inh” value in the test with CSF1R turned out to be 0%; with CSK, 2%; in the test on CSNK1A1L, 0%; in the test on CSNK1A1 it was 2%; in the test with CSNK1D, 0%; in the test on CSNK1E, 0%. Moreover, the “%Inh” value in the test on CSNK1G1 is 0%; with CSNK1G2, 7%; with CSNK1G3 it was 0%; with CSNK2A1, 0%; in the test on CSNK2A2, 0%; in the test with CTK it was 0%. In addition, the “%Inh” value with DAPK1 is given as 25%; with DAPK2 it was 0%; in the test with DAPK3 it was 9%; in the test on DCAMKL1 it was 22%; in the test with DCAMKL2, 0%; in the test with DCAMKL3, 0%. The “%Inh” value in the test on DDR1 was 0%; in the test with DDR2, 41%.

With `Cc1ccc(Oc2ccc(Nc3ncnc4cc[nH]c34)cc2C)cn1`, the “%Inh” value with CSF1R is 5%; with CSK it was 20%; with CSNK1A1L, 11%; with CSNK1A1, 8%; in the test with CSNK1D, 0%; in the test on CSNK1E, 0%. The “%Inh” value is listed as 12% in the test with CSNK1G1; 13% in the test on CSNK1G2; 0% with CSNK1G3; 32% in the test with CSNK2A1; 13% in the test with CSNK2A2; 29% in the test on CTK. Further, the “%Inh” value in the test with DAPK1, with DAPK2, with DAPK3, in the test on DCAMKL1, in the test on DCAMKL2 and in the test with DCAMKL3 was 0% each time. Moreover, the “%Inh” value in the test with DDR1 and with DDR2 was 0% in each case.

Consider `Cc1nn2c(=O)cc(N3CCOCC3)nc2n1Cc1cccc(Cl)c1Cl` [GSK2342769], for which the “%Inh” value is 13% in the test on CSF1R; 0% with CSK; 22% in the test with CSNK1A1L; 0% in the test on CSNK1A1; 4% in the test on CSNK1D; 22% with CSNK1E. Besides, the “%Inh” value in the test with CSNK1G1 is 0%; in the test with CSNK1G2 it was 0%; with CSNK1G3 it was 9%; in the test on CSNK2A1 it was 16%; with CSNK2A2, 5%; in the test with CTK it was 0%. In addition, the “%Inh” value was found to be 27% in the test with DAPK1; 21% in the test on DAPK2; 64% in the test with DAPK3; 0% with DCAMKL1; 0% in the test on DCAMKL2; 7% in the test with DCAMKL3. Also, the “%Inh” value in the test on DDR1 is on record as 25%; in the test with DDR2, 0%.
